USP28 inh = human USP28 deubiquitinase inhibition. AID 1645857. actives 3% (n = 47,000). Q96RU2. inhibition, % at 25 µM. purified USP28, Ub-rhodamine cleavage fluorescence, 30 min
USP10 inh = blocks human USP10 ubiquitin-rhodamine cleavage; Q14694; actives 1.1% (n = 47,000); purified USP10, Ub-rhodamine fluorescence, 60 min; AID 1645856; inhibition, % at 20 µM
USP30 block = human USP30 deubiquitinase inhibition; Q70CQ3; purified USP30, Ub-rhodamine cleavage fluorescence; inhibition, % at 25 µM; actives 5.3% (n = 47,000); AID 1645860
USP17 inh = inhibitors of human USP17 deubiquitinase | A8MUK1 | purified USP17, Ub-rhodamine cleavage fluorescence, 3 h | inhibition, % at 50 µM | actives 6.5% (n = 47,000) | AID 1645855
USP8 inh = inhibitors of human USP8 deubiquitinase; P40818; purified USP8, Ub-rhodamine cleavage fluorescence, 30 min; inhibition, % at 20 µM; actives 4.2% (n = 47,000)
Target sequence (P40818 whole entry, looked up): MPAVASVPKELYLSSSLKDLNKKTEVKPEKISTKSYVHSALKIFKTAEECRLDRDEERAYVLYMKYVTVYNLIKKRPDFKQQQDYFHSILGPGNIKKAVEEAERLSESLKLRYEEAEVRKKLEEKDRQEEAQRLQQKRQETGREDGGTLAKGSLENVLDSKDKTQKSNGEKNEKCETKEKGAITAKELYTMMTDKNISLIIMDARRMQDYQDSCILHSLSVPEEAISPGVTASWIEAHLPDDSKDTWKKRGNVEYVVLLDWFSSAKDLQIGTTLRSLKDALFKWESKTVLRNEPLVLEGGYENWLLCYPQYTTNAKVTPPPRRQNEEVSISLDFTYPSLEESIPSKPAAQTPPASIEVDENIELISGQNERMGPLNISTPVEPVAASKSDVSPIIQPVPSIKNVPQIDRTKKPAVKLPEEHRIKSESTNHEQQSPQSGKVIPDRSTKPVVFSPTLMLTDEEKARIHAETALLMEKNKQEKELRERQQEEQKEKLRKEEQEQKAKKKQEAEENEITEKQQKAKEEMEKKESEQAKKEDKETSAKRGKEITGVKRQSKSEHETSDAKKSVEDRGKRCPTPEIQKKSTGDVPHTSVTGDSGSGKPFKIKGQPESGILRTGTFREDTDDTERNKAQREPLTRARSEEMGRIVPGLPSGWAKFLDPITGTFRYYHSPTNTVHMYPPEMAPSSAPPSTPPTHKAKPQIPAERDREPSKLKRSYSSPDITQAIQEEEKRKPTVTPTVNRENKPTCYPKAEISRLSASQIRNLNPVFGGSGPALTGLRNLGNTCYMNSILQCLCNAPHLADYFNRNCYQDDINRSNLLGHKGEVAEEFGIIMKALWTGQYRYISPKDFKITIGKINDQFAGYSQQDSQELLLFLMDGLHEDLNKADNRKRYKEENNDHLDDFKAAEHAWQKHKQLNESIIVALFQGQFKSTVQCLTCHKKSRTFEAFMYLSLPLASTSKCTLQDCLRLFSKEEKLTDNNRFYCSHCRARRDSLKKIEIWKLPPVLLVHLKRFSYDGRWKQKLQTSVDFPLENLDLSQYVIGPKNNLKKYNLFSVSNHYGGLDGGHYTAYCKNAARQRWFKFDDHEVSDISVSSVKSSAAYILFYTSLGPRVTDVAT
Starred values were filed as active, the others as inactive; . = no result given. The list is not random: actives were taken first. Their share in the collection is about 14%. Rule as the data show it: active = inhibition above about 30%; inactive = the rest.

SMILES	USP28 inh	USP10 inh	USP30 block	USP17 inh	USP8 inh
O=C(NCc1ccncc1)C1CC(=O)N(c2ccccc2)C1 (centres undefined)	-4	0	-29	0	3
COc1ccc(CNCc2c(C(=O)O)n(Cc3ccc(F)cc3Cl)c3cc(C)ccc23)cc1	28	-3	63*	57*	-59
O=C(COc1ccc(F)cc1)Nc1noc(-c2ccccc2)n1	44*	2	74*	63*	24
c1ccc(-c2nc(CSc3nnc(C4CC4)n3-c3ccccc3)cs2)cc1	2	2	9	6	-9
Cc1ccc(S(=O)(=O)N2CCCC(c3nc(-c4cccnc4)no3)C2)cc1 (centres undefined)	-3	2	10	-14	1
Cc1cccc(N2CCCn3c2nc2c3c(=O)n(Cc3cccc4ccccc34)c(=O)n2C)c1	2	1	16	0	-22
Cc1cc(-c2cnc(N3CCSCC3)nc2[C@@H]2CCCO2)on1	0	0	33*	30	-19
O=C(Nc1ccc(Cl)cc1)C1C2C=CC3(O2)C1C(=O)N(C1CC1)C3C(=O)NC1CCCCC1 (centres undefined)	4	0	4	36*	14
COc1ccccc1CN1C(=O)c2nc3ccccc3n2CC1(C)C(=O)NC1CCCC1 (centres undefined)	10	2	30*	-2	-2
COc1ccc(-c2cc(C(=O)NCC(=O)O)no2)cc1	-1	-1	-96	0	-1
CC1Cc2ccccc2N1S(=O)(=O)c1cccc(C(=O)NCc2ccc(Cl)cc2Cl)c1 (centres undefined)	-14	-9	-112	10	3
CCCc1cc(N2CCCCC2)n2nc(-c3cccnc3)nc2n1	19	0	31*	10	2
O=C1COC2(CCN(Cc3ccccn3)CC2)CN1c1cncnc1	-30	-5	-109	-51	-215
O=C(Nc1ccc2[nH]ncc2c1)c1ccc(F)cc1	0	0	0	22	-2
O=C(CCC(=O)N1CCSc2ccccc21)NCc1ccc(F)cc1	7	3	13	8	-10
CN1CCN(c2nc(Nc3ccc(Cl)cc3)c3nccnc3n2)CC1	-11	-1	-7	-8	-6
O=C(Nc1ccc2c(c1)OCCO2)Nc1nnc(CC(=O)N2CCCCC2)s1	56*	4	11	-5	0
Cc1cc(C)cc(NC(=O)c2cn(CC(O)c3ccc(Cl)cc3)nn2)c1 (centres undefined)	12	0	13	-1	-10
Cc1c(-c2noc(-c3ccco3)n2)nnn1Cc1cccc(F)c1	7	2	-16	-2	1
Cc1cccc(N(C)S(=O)(=O)c2ccc3c(c2)CCCC(=O)N3)c1	-1	-1	-4	4	-1
Cc1nnc(-c2nnc(N3CCN(C)CC3)c3ccccc23)o1	-2	0	-1	-14	-43
COc1ccc(NC(=O)Cn2cc(-c3ccccc3)c3ncn(C4CC4)c(=O)c32)cc1OC	-20	-6	-47	-7	-1
Cc1nnsc1Sc1ccc(Cl)c(Cl)c1	16	5	0	-1	-4
COC(=O)c1cn(CC(=O)NCCOc2ccc(Cl)cc2)c2ccccc12	13	1	44*	27	22
Cn1c(=O)cc(C(=O)Nc2cc(C(F)(F)F)cc(C(F)(F)F)c2)[nH]c1=O	12	12	36*	21	20
SMILES	USP28 inh	USP10 inh	USP30 block	USP17 inh	USP8 inh
COc1ccc(-c2cc(C(=O)NC3CCCCCC3)[nH]n2)cc1S(=O)(=O)N(C)C	0	0	3	51*	-17
N[C@@H](Cc1ccccc1)C(=O)N1CCC2(CC1)CN(C(=O)c1ccc(Cl)cc1)CCO2	45*	1	68*	46*	-271
COc1ccc(CCNC(=O)c2cnc3sc4c(n3c2=O)CCCC4)cc1OC	40*	0	0	-20	-80
COc1ccc(C2CC(=O)Nc3ccc4ccccc4c32)cc1OC (centres undefined)	3	4	7	1	-4
Cc1c(C)c(C)c2[nH]c(-c3ccc4c(c3)OCO4)nc2c1C	2	-1	49*	47*	10
O=C(COc1ncnc2ccccc12)Nc1ccc2c(c1)OC1(CCCC1)O2	26	10	10	60*	58*
Cc1ccc(C)c(NC(=O)Cn2cnc3c(c(C)c(C)n3-c3ccccc3)c2=O)c1	-4	11	-13	0	16
CCN1CCc2c(sc(NC(=O)CSc3ccc(Cl)cc3)c2C(N)=O)C1	15	-7	28	34*	0
COc1ccc(-c2cc3nc([C@H](C)NC(=O)CC4CCCC4)nn3cn2)cc1	0	26	8	18	3
O=C(COc1ccccc1)Nc1cnc(-c2ccc(Cl)cc2)nc1	-3	3	12	31*	78*
CC1(C)c2[nH]c3ccccc3c2C[C@@H]2C(=O)N(C3CCCCC3)CC(=O)N21	12	7	13	12	31*
CC(=O)COc1ccc2c(c1C)OC(C)(C)CC2=O	3	0	18	-4	3
CC(Nc1ccccc1N1CCOCC1)C(=O)Nc1cc(C(F)(F)F)ccc1N1CCOCC1 (centres undefined)	3	3	8	9	16
Brc1cccc(C2(c3nc(Cc4ccccc4)no3)CCOCC2)c1	20	10	29	16	25
O=C(c1n[nH]c2c1CCCC2)N1CCn2c(nnc2-c2ccccc2)C1	5	0	-3	-4	-4
COc1ccc(Br)cc1CNC(=O)C1CCCN(c2nnc(N3CCCC3=O)s2)C1 (centres undefined)	-6	-2	-29	40*	-11
Cc1ccc(S(=O)(=O)NC(C(=O)N=c2sc3ccccc3n2C)C(C)C)cc1 (centres undefined)	15	3	-23	63*	-1
O=C(c1cccnn1)N1CCCC1c1ncc(Cc2ccc(Cl)cc2)o1 (centres undefined)	6	0	11	9	12
CC(=O)NC(Cc1ccccc1)C(=O)NC1CCN(c2nc(C)cc(C)c2C#N)CC1 (centres undefined)	-7	-8	-28	-14	-5
Cc1cc(C)cc(-n2ccnc(SCC(=O)Nc3cccc(Cl)c3)c2=O)c1	20	7	54*	34*	-4
Cc1ccc2c(=O)c(C(=O)Nc3ccccc3)cn(CC(=O)NC3CCCCC3)c2n1	5	1	9	56*	-1
O=S1(=O)c2ccccc2O[C@H]2CCNCC[C@@H]2N1CC1CC1	.	0	.	3	-5
CCc1ccccc1NC(=O)Cn1c(C)nc2c(c1=O)CCN(Cc1ccccc1)C2	-16	-1	-54	19	52*
CCC(=O)Nc1ccc(-n2cnc(C(=O)NC3CCCC3)c2)nc1	6	4	32*	10	7
COc1ccc2c(c1)[nH]c1c(N3CCSCC3)ncnc12	-4	1	0	-5	12
COc1cnc(CSc2ncccn2)cc1OCC(=O)Nc1ccccc1F	-10	4	-296	-6	-48
O=C(c1ccn[nH]1)N1CCOC2(CCCN(c3ncc(F)cn3)C2)C1 (centres undefined)	-1	1	14	3	-5
